In the supplement of paper PMC6555819:

Test system: VDR:RXRa (NR concentration 270 nM, RXRa partner concentration 90 nM)
Experiment: PBM binding z-score (relative to random genomic background probes); higher = stronger binding; sequences stand for … in GC…GCGATTGACAGCGTAGAATGAAGG
Description: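 Protein-binding microarray (Agilent 4x180K custom design, double-stranded 60-nt probes: 5' GC cap, 34-nt variable region, 24-nt constant primer region; full probe sequence given). Purified or IVT nuclear receptor:RXRα heterodimers (3:1 NR:RXRα, mostly 270:90 nM) or homodimers were incubated for 1 h in PBS with 2% milk and no ligand, then detected with Alexa488 antibodies. Fluorescence from o1-orientation probes (~5 replicates averaged) was converted to z-scores against 500 random hg19 background probes. Variable regions are seed direct-repeat (DR0–DR5) sites, all their single-nucleotide variants and half-site ablations.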

Row | Sequence | PBM binding z-score
1 | CCGACTGGGGCAAGATTACCATAACGCACAGCCA | -0.621
2 | ATTCAAAGTTCAGGACGAGGTAACGTAAAGCACG | 3.14
3 | TAGCCTAGGTCATATCGGGCCAGTATACGCTATA | 2.28
4 | ATACCAAGGTGATCATGAGGTCGTTGATACTAAC | 3.38
5 | AGAATGAGGTTATTAAGATCACGGAATTGCGGTC | 3.68
6 | AGAATGAGGTTAAGATCAGGGTAACAGAATACAT | 2
7 | CATACAGGGTCAGCTAGGCCAGACTAGGGACGGC | 3.86
8 | ACAGACAGGTGATTAAGGTAACTCAGGCTATCAT | 0.713
9 | CCTACTGGGACACGAAAGGTCATTGATTCAGTGA | 4.06
10 | TCTTGTAGATCAGAGGTTAAGAAAGCCGAAGCCT | 0.673
11 | TAGCCTGGGTCATGCGGGCCAGTATAGTGTCGGC | 3.07
12 | GCAGACACGTGAAACGCAGGTAACTCAGGGTGGC | -0.854
13 | CGAACTAGGTCAGAACAGGACAGTAAAGGATGAT | 0.971
14 | GCTATTAGTTGAAAGGGCATCCGAATGATTCTCG | 0.499
15 | CCTACTGGGCCAAAATGGTCATTGATGCCGATAA | -0.0666
16 | AGAATGAGGTTATTAAGATCTGGGAATTGCGGTC | 1.33
17 | TCATATAGGTAAACAGGTGAAAGCCCGTAAGTTA | 1.15
18 | CCGACTGGGGCAAGGTTATCATAACGCACAGCCA | 0.0882
19 | GCTAGCAGGCCACTTGGGTCACTCAATGACGGGC | 0.83
20 | TCTCGGAGGACACGAAGGTCAGAGTTTTCCAGAG | 2.41

Row | Sequence | PBM binding z-score
21 | TCTAGCAGGCCAGAAGGTCACTCAAGAGGTACGG | 2.16
22 | CCGAGTTGGTTATGGGGCATTCAGGCAACGGTGA | 0.221
23 | TTACCAAGGTGAAATGTCGTTGATGCACGCCTTG | 0.159
24 | ATCTCTAGGTAACCAAGTTCAGCGAATGCCGAAC | 4.31
25 | GGAGCGAGGGCAAGTTGATAGCAGAGTTTGATGG | 0.407
26 | TCATATAGGTAAATGCAAGGTGAAAGTCCGATCT | 1.37
27 | TAGCCTAGGTTATTCAGGGGCCAGTATAGAAAGC | 0.101
28 | GCGACTGGGTCATCAGCAGGTTACCATAACTTAA | 2.27
29 | GGAACGAGGGCAAAGTTGATACCATCTGTCGACG | 1.48
30 | TAGCCTAGGTCAGATCGGGCCACTATACGCTATA | 1.39
31 | CCTTACGGGTGACTCCAGGTTATAGCATCGGAGT | 0.497
32 | ATCTCTCGGTAACAAGTTCAGTGAAAGAGAGGAC | 1.62
33 | GGAACGAGGGCCAGTTGATAGCAGAGTTTGATGG | -0.702
34 | CGAACTAGGTCAGAACAGGACAGTGAGGGATGAT | 0.739
35 | CCTCGGAGGACAGAAGGTCCGAGCTGTCCGCTTT | -0.656
36 | CCTTACGGGTCAAGGTTATAGTACGGGTGGTACG | 3.62
37 | GCTGCTAGGTCAGGTTGGTCAGCTATCGGGTACG | 0.576
38 | ATCTCTAGGTAAGACTCAGTTGAGTGAAGAACGC | -0.0518
39 | CAAACTAGGTCACGAAAGGTCCAAGTCGAATGAC | 3.82
40 | CAAACTAGGTCGCAGAGGTCAAAGTCCGTGCGTA | 7.14
